# In the supplement of paper PMC8728848:
# This excerpt belongs to a sample that is enriched for the strongest signals.
# What was measured:
# Experiment in all cases: glycan array binding signal (z-score within array); higher = stronger binding
# Settings in all cases: glycan notation: IUPAC condensed, linker removed
# [1] = target: GlcNAc(a1-4)Gal(b1-4)GlcNAc
# How it was run: (§1)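 The binding signal is a Z-score computed within each array. Data were drawn from 3228 arrays in the Consortium for Functional Glycomics database, restricted to those with a known protein sequence. Scores were averaged over arrays of the same protein sequence at different concentrations or buffers, and over linkers, and negative values can be taken as non-binding.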
# [2] = target: GlcNAc(a1-6)Gal(b1-4)GlcNAc
# How it was run: as §1
# GlcNAc(b1-3)Fuc = target: GlcNAc(b1-3)Fuc
# How it was run: as §1
# GlcNAc(b1-3)Gal(b1-4)Glc = target: GlcNAc(b1-3)Gal(b1-4)Glc
# How it was run: as §1
# [3] = target: GlcNAc(b1-3)Gal(b1-4)GlcNAc(b1-2)[GlcNAc(b1-3)Gal(b1-4)GlcNAc(b1-6)]Man(a1-6)[GlcNAc(b1-3)Gal(b1-4)GlcNAc(b1-2)Man(a1-3)]Man(b1-4)GlcNAc(b1-4)GlcNAc
# How it was run: as §1
# [4] = target: GlcNAc(b1-3)Gal(b1-4)GlcNAc(b1-3)Gal(b1-4)GlcNAc(b1-2)Man(a1-3)[GlcNAc(b1-3)Gal(b1-4)GlcNAc(b1-3)Gal(b1-4)GlcNAc(b1-2)Man(a1-6)]Man(b1-4)GlcNAc(b1-4)[Fuc(a1-6)]GlcNAc
# How it was run: as §1
# [5] = target: GlcNAc(b1-3)Gal(b1-4)GlcNAc(b1-3)Gal(b1-4)GlcNAc(b1-3)Gal(b1-4)GlcNAc(b1-2)[GlcNAc(b1-3)Gal(b1-4)GlcNAc(b1-3)Gal(b1-4)GlcNAc(b1-3)Gal(b1-4)GlcNAc(b1-6)]Man(a1-6)[GlcNAc(b1-3)Gal(b1-4)GlcNAc(b1-3)Gal(b1-4)GlcNAc(b1-3)Gal(b1-4)GlcNAc(b1-2)Man(a1-3)]Man(b1-4)GlcNAc(b1-4)[Fuc(a1-6)]GlcNAc
# How it was run: as §1
# [6] = target: GlcNAc(b1-3)Gal(b1-4)GlcNAc(b1-3)Gal(b1-4)GlcNAc(b1-3)Gal(b1-4)GlcNAc(b1-3)Gal(b1-4)GlcNAc(b1-2)[GlcNAc(b1-3)Gal(b1-4)GlcNAc(b1-3)Gal(b1-4)GlcNAc(b1-3)Gal(b1-4)GlcNAc(b1-3)Gal(b1-4)GlcNAc(b1-6)]Man(a1-6)[GlcNAc(b1-3)Gal(b1-4)GlcNAc(b1-3)Gal(b1-4)GlcNAc(b1-3)Gal(b1-4)GlcNAc(b1-3)Gal(b1-4)GlcNAc(b1-2)Man(a1-3)]Man(b1-4)GlcNAc(b1-4)[Fuc(a1-6)]GlcNAc
# How it was run: as §1
# [7] = target: GlcNAc(b1-3)Gal(b1-4)GlcNAc(b1-6)[GlcNAc(b1-3)Gal(b1-3)]GalNAc
# How it was run: as §1
# [8] = target: Man(a1-2)Man(a1-2)Man(a1-6)[Man(a1-3)]Man
# How it was run: as §1
# [9] = target: Man(a1-3)[Man(a1-6)]Man(a1-6)[Man(a1-3)]Man
# How it was run: as §1
# Neu5Ac(a2-3)Gal = target: Neu5Ac(a2-3)Gal
# How it was run: as §1
# [10] = target: Neu5Ac(a2-3)Gal(b1-3)GalNAc(b1-4)[Neu5Ac(a2-8)Neu5Ac(a2-3)]Gal(b1-4)Glc
# How it was run: as §1
# [11] = target: Neu5Ac(a2-3)Gal(b1-3)GlcNAc(b1-2)Man
# How it was run: as §1
# [12] = target: Neu5Ac(a2-3)Gal(b1-4)GlcNAc(b1-3)Gal(b1-4)GlcNAc(b1-3)GalNAc
# How it was run: as §1
# [13] = target: Neu5Ac(a2-3)Gal(b1-4)GlcNAc(b1-3)GalNAc
# How it was run: as §1
# [14] = target: Neu5Ac(a2-3)Gal(b1-4)[Fuc(a1-3)]GlcNAc
# How it was run: as §1
# [15] = target: Neu5Ac(a2-6)Gal(b1-4)GlcNAc
# How it was run: as §1
# [16] = target: Neu5Ac(a2-6)Gal(b1-4)GlcNAc(b1-2)Man(a1-3)Man(b1-4)GlcNAc(b1-4)GlcNAc
# How it was run: as §1
# [17] = target: Neu5Ac(a2-6)Gal(b1-4)GlcNAc(b1-2)Man(a1-6)[Man(a1-3)]Man(b1-4)GlcNAc(b1-4)GlcNAc
# How it was run: as §1
# [18] = target: Neu5Ac(a2-6)Gal(b1-4)GlcNAc(b1-3)GalNAc
# How it was run: as §1
# [19] = target: Neu5Ac(a2-8)Neu5Ac(a2-3)[Gal(b1-3)GalNAc(b1-4)]Gal(b1-4)Glc
# How it was run: as §1
# [20] = target: Neu5Ac(a2-8)Neu5Gc(a2-3)Gal(b1-4)GlcNAc
# How it was run: as §1
# Neu5Ac(b2-6)GalNAc = target: Neu5Ac(b2-6)GalNAc
# How it was run: as §1
binder,measurement,setting,value
PX9961M-bvu-482-23-482 (Bacteroides vulgatus) (protein) WLDLAPSTQVDTETSINVLSDIEFTLNGIYSTMQSSDAYSGRLVYYGDVTGDDMQAVSSTKRTGNYYRFNFTKDNGPSSHWSYLYSIIQNCNLILMNVDKLSIDEDETEYKNDLKGQALAIRGMALFDLTRIFGYPYLKDNGASLGVPIVKELSTIDSKPARNTVAECYTEIISDLKNSTELLSGDFNKGKVNRWAAMTLLSRVYLYKGEYNEALTMAENAIKGAEKEGYALWTNEEYPTAWGNDASASNPGEILFEIVNLTTDSPGKESMGYLNSYNGYDDMCITCSFYQLLKKDPKDVRLKILSFDKKYYAYVNKYQPQQGENITDANIPLIRLSEAYLNAAEAAVQTGDNAKAVKYLNSIVQRANPENSVEGKTLTLENVLDERRKELVAEGHRMYDVIRNGMTVKRIDVKDSDINKTKHNTAYMEYDWNFHKILLPIPKKEMDANPNMKQNPGYVD,glycan array binding signal (z-score),[1],-0.43
same,glycan array binding signal (z-score),[2],-0.826
same,glycan array binding signal (z-score),GlcNAc(b1-3)Fuc,0.451
same,glycan array binding signal (z-score),GlcNAc(b1-3)Gal(b1-4)Glc,-0.369
same,glycan array binding signal (z-score),[3],-0.33
same,glycan array binding signal (z-score),[4],0.761
same,glycan array binding signal (z-score),[5],1.99
same,glycan array binding signal (z-score),[6],1.58
same,glycan array binding signal (z-score),[7],0.464
same,glycan array binding signal (z-score),[8],0.455
same,glycan array binding signal (z-score),[9],2.74
same,glycan array binding signal (z-score),Neu5Ac(a2-3)Gal,-0.037
same,glycan array binding signal (z-score),[10],0.996
same,glycan array binding signal (z-score),[11],0.535
same,glycan array binding signal (z-score),[12],-0.629
same,glycan array binding signal (z-score),[13],0.638
same,glycan array binding signal (z-score),[14],-0.48
same,glycan array binding signal (z-score),[15],0.329
same,glycan array binding signal (z-score),[16],-0.834
same,glycan array binding signal (z-score),[17],0.152
same,glycan array binding signal (z-score),[18],-0.573
same,glycan array binding signal (z-score),[19],-0.531
same,glycan array binding signal (z-score),[20],18
same,glycan array binding signal (z-score),Neu5Ac(b2-6)GalNAc,-0.083
